Bioassay records (PubChem BioAssay)
This is a sample that favours compounds with a hit; in the whole collection about 5.7% have one here.
D3 ag – agonists of human D3 dopamine receptor. P35462. D3R DiscoveRx beta-arrestin cells, luminescence, 90 min. max activation, %. 410,000 tested, 0.58% active; in the data active = max activation above about 30%
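Agonist-mode cell screen: cells plated at 1500/well and incubated overnight at 37 °C, then exposed to library compounds for 90 min at 37 °C. Detection reagent was added for 30–60 min at room temperature, and luminescence was read.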
GLP-1R inv ag – acts as inverse agonist at human GLP-1 receptor | P43220 | HEK293 GLP-1R CRE-luciferase, luminescence, 24 h; GLP-1R form is constitutively active | Potency, µM (series often up to 38.3 µM), most hits filed as inhibitors | 410,000 tested, 1.6% active | AID 624417; also: nearly all actives have a fitted effect of over 55% in size
Target sequence (P43220 whole entry, looked up): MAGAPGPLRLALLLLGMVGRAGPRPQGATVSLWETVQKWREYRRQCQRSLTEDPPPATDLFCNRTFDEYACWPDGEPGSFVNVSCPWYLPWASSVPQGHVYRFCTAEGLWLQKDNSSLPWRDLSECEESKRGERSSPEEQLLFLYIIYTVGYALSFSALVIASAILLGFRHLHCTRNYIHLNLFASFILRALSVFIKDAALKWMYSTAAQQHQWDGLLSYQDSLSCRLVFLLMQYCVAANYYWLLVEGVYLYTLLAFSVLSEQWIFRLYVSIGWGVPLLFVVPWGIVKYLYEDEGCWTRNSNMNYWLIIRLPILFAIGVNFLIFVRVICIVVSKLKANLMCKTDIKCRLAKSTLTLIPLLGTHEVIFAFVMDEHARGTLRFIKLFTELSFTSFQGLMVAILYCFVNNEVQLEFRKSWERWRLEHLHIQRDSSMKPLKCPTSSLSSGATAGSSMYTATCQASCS
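Luminescence readout: a drop in cAMP-driven luciferase signal flags inverse agonism at a constitutively active GLP-1R stably expressed in HEK293. Compound exposure lasted 24 hr at 37 deg C, 5% CO2.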
ClpP mod – qHTS Assay for Activators of ClpP; purified B. subtilis ClpP, FRET peptide cleavage, 20 min; Potency, µM (series often up to 57.5 µM); 340,000 tested, 1.9% active; ATP-dependent Clp protease proteolytic subunit (Bacillus subtilis (strain 168)), P80244; active = well fitted falling curve with a large enough effect; inconclusive = small, poorly fitted or top-dose-only effect; inactive = no such curve, though single readings can be large or run the other way; also: the source files actives as falling curves though it sought activators and does not explain the sign; nearly all actives have a fitted effect of over 65% in size
Target sequence (P80244 whole entry, looked up): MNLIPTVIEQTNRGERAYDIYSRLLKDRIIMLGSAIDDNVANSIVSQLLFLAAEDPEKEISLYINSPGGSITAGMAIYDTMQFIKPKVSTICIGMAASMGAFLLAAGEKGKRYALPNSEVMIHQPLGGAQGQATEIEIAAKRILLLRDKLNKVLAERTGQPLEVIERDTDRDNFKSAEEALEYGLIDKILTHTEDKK
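Buffer: 100 mM Tris/HCl pH8, 100 mM KCl, 0.05% low protease BSA, 2.5% glycerol, 0.01% Tween-20. ClpP 10 microg/mL final; 20 min RT; delta FRET normalized to ADEP and DMSO controls.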
HEK293 tox – cytotoxicity in counter-screen for GLP-1R inverse agonists; HEK293 cAMP-luciferase reporter cells, luminescence, 24 h; Potency, µM (series often up to 38.3 µM), hits mostly inhibitors; 410,000 tested, 0.13% active;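 also: loss of luciferase light is scored as toxicity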
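1536-well qHTS counterscreen of the MLSMR; 200 cells/uL, 12 h pre-incubation, 23 nL cpd, 24 h at 37 deg C 5% CO2, luciferase detection reagent, 12 min RT, luminescence. Inhibition = undesired.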
D3 antag – D3 dopamine receptor (human) antagonism. D3R cells, DiscoveRx beta-arrestin luminescence, antagonist mode; stronger effect = lower value. max response, negative = inhibition, %. P35462. 360,000 tested, 2.5% active; in the data active = max response below about -50%; inconclusive = no clear call, values can overlap the other calls
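Cells plated overnight at 1500 cells/well, then exposed to library compounds with dopamine controls for 90 minutes at 37 degrees C. DiscoveRx reagent added for 30–60 minutes at room temperature; luminescence read, quantitative HTS format.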
GLP-1R agonist – GLP-1 receptor (human) agonism; 380,000 tested, 0.007% active; Potency, µM (titrated, usually from 45.6 µM), most hits filed as activators; P43220; HEK293 GLP-1R CRE-luciferase, luminescence, 4-6 h; cells express a hypersensitive GLP-1R form
Of the large screens only hits and unclear results are named; the others gave an inactive call. Unless noted, calls follow the shape of the dose curve; as a rule, active = well fitted curve in the direction sought with a large enough effect; inconclusive = small, poorly fitted or top-dose-only effect, or another doubt; inactive = no such curve, though single readings can be large; an effect the other way counts as inactive or inconclusive.

Cc1ccc(C(=O)c2cc([N+](=O)[O-])ccc2N2CCCCC2)cc1	GLP-1R inv ag inconclusive, D3 antag -65
COc1ccc(NC(=O)Cn2nnc(-c3ccccc3NS(=O)(=O)c3ccccc3)n2)cc1	GLP-1R inv ag 7.08µM
CC(C)c1cc(=O)oc2c3c4c(cc12)CCCN4CCC3	ClpP mod 28.2µM, GLP-1R agonist inconclusive
Cc1cccnc1C(NC(=O)C1CCN(Cc2ccccc2)CC1)c1ccc(F)cc1 (stereo unspecified)	GLP-1R inv ag inconclusive, D3 antag -55
CC(C)NC1CCC(Nc2ccnc3cc(Cl)ccc23)CC1 (stereo unspecified)	GLP-1R inv ag inconclusive, HEK293 tox inconclusive (no result: ClpP mod)
O=S(=O)(c1cnc(Cl)c(Br)c1)N1CCc2ccccc21	D3 antag -53.3 (no result: ClpP mod)
O=C(/C=C/c1ccccc1)CC(O)(c1ccccc1)C(F)(F)F (stereo unspecified)	GLP-1R inv ag 11µM, D3 antag inconclusive
C[C@@H]1CN([C@@H](C)CO)C(=O)c2cc(NC(=O)c3ccccc3)ccc2O[C@@H](C)CCCCO[C@@H]1CN(C)S(=O)(=O)c1ccc(F)cc1	none
Cc1cccc(NC(=O)c2ccccc2-c2ccccc2)c1	none (no result: ClpP mod)
COc1ccc(C2Nc3ccccc3-c3cc(C)nn32)cc1OC (stereo unspecified)	ClpP mod 14µM (no result: D3 antag, GLP-1R agonist)
COC(=O)c1[nH]c2cc(OC)ccc2c1NC(=O)CCN1CCCC(C)(C)C1	ClpP mod inconclusive, D3 antag -56
CN(C)CCNc1ncnc2c1ncn2[C@H]1CN(Cc2cccs2)C[C@@H](CO)O1	none
CCOC(=O)c1c(C)n(CCNC(C)=O)c2ccc(OC)cc12	none
c1ccc(COc2ncnc3c2ncn3CCCNCc2cccs2)cc1	none
CCc1noc(-c2ccc(N(C)Cc3ccc(OC)cc3)c([N+](=O)[O-])c2)n1	GLP-1R inv ag inconclusive (no result: D3 antag, GLP-1R agonist)
O=S(=O)(Nc1cccc(S(=O)(=O)N2CCCC2)c1)c1ccc(F)cc1	none
COCCNc1nc2ccccc2nc1NS(=O)(=O)c1ccc(C)cc1C	ClpP mod 28µM
Fc1ccc(N/N=C/c2ccncc2)c(F)c1	GLP-1R inv ag 1.4µM, ClpP mod 22µM
COc1ccc(S(=O)(=O)N2CCOCC2)cc1NC(=O)COc1cccnc1[N+](=O)[O-]	D3 antag -63
Cc1ccc(-n2ncc3c(NCCc4ccccc4)ncnc32)cc1Cl	D3 ag 37, ClpP mod 32µM (no result: D3 antag, GLP-1R agonist)
CCCCNC(=O)C1CCN(c2nc(C)cc(C)n2)CC1	none
CCCN1CCC(=O)N(CCSc2ccccc2)CC1	none
Cc1cc2n(n1)C(c1cn(-c3ccccc3)nc1C)Nc1ccccc1-2 (stereo unspecified)	ClpP mod 2.51µM
O=C(NC1CC2CCCC(C1)N2Cc1ccccc1)c1cccc(F)c1 (stereo unspecified)	D3 antag -106
Cc1cc(C(=O)OCC(=O)Nc2nc(-c3ccccc3)cs2)c(C)o1	D3 antag inconclusive
CC(C)[C@H]1CN=C2N(C[C@H](C)NC(=O)CCC3CCCCC3)[C@H](Cc3ccc(O)cc3)CN21	D3 antag -94.0
Cc1ccc(Cn2c(C)c(CNC3CCCCC3)c(C(=O)O)c2C)cc1	none (no result: D3 antag, GLP-1R agonist)
COC(=O)c1ccc(N)c(N=CC2=C(O)CC(C)(C)CC2=O)c1	D3 antag -51
CC(=O)Nc1ccc(-c2ccnc3c2CC(C(=O)NCc2cccc(Cl)c2)O3)cc1 (stereo unspecified)	GLP-1R inv ag 3.5µM, HEK293 tox inconclusive, GLP-1R agonist inconclusive
COc1ccc2nc3sc(C(=O)NCCN4CCc5ccccc5C4)cc3cc2c1	D3 antag -67.7
COc1cc2c(cc1NC(=S)Nc1cccc3ccccc13)oc1ccccc12	GLP-1R inv ag inconclusive, ClpP mod 10µM
COc1ccc(-c2noc(CCC(=O)N3CCN(c4cccc(Cl)c4)CC3)n2)cc1	none
COc1ccc(CC2S/C(=N/N=C/c3ccccc3O)NC2=O)cc1 (stereo unspecified)	GLP-1R inv ag 2.5µM, HEK293 tox inconclusive
CCOc1ccc(/C=C/c2ccc3ccccc3[n+]2C)cc1OCC	none (no result: D3 ag, GLP-1R inv ag, HEK293 tox, D3 antag, GLP-1R agonist)
CCC(CC)NCc1ccc2c(c1)c1ccccc1n2CC	GLP-1R inv ag 4.5µM, HEK293 tox inconclusive
CN1CCN(Cc2c(O)ccc3occ(C(=O)c4ccccc4)c23)CC1	HEK293 tox 3.2µM
O=C(CNc1cccc(S(=O)(=O)N2CCCC2)c1)Nc1ccc(C(F)(F)F)cc1	GLP-1R inv ag 10µM
COc1ccccc1N1CCN(C(=O)c2nc(SC)ncc2Cl)CC1	GLP-1R inv ag inconclusive, HEK293 tox inconclusive (no result: D3 antag, GLP-1R agonist)
COc1cc2nc(N3CCCCC3)nc(NC(C)C)c2cc1OC	none (no result: D3 ag, GLP-1R inv ag, HEK293 tox, D3 antag, GLP-1R agonist)
CCOc1ccc(NC(=O)CN(C)C(=O)CCNC(=O)c2ccc(Br)cc2)cc1OCC	none
N#Cc1c(NC(=O)/C=C/c2ccco2)sc2c1CCCC2	D3 antag -60
COc1cc(NC(=O)CC(C)n2nc(C)cc2C)cc(OC)c1 (stereo unspecified)	none (no result: D3 antag, GLP-1R agonist)
Cc1nn(Cc2ccc(Cl)cc2)c(C)c1NC(=O)c1c(-c2ccccc2)noc1C	GLP-1R inv ag inconclusive
O=C(NCc1ccc(Cl)cc1)C1C2C=CC3(CN(Cc4cccnc4)C(=O)C13)O2 (stereo unspecified)	none
O=C1NC[C@H](CCCCN2C[C@H](Cc3ccc(O)cc3)N(CCc3ccccc3)C(=O)C2=O)N(CCc2ccc(O)cc2)C1=O	none
CCc1nnc(NC(=O)c2ccc3ccccc3n2)s1	GLP-1R inv ag 7.9µM, HEK293 tox inconclusive
O=C(CNC(=O)c1ccccc1Br)N/N=C/c1ccccc1O	none (no result: ClpP mod)
O=c1c(-c2nnc(SCc3ccc(Cl)cc3Cl)o2)cccn1Cc1ccccc1	ClpP mod 3.2µM
CCCCN(CCCC)C(=S)[S-].CCCCN(CCCC)C(=S)[S-].[Zn+2]	none (no result: GLP-1R inv ag, ClpP mod, HEK293 tox, D3 antag, GLP-1R agonist)
CCOc1ccc2c(ccc(/C=C/c3cc(C)c4cccnc4c3O)[n+]2C)c1	GLP-1R inv ag inconclusive, HEK293 tox 11µM, D3 antag inconclusive
CCNC(=S)N1CCN(c2nc(-c3ccc(F)cc3)cs2)CC1	GLP-1R inv ag inconclusive
Cc1ccccc1OCc1nc(-c2ccc(NC(=O)c3cccs3)cc2)no1	GLP-1R inv ag inconclusive, HEK293 tox inconclusive
O=C(CCC1CCN(Cc2nccs2)CC1)Nc1ccccc1	none
